In the library only some 3.3% were active in any assay of this set; here they are far more common.
USP1-UAF1 inh – inhibitors of human USP1/UAF1 deubiquitinase; recombinant USP1/UAF1, Ub-Rhodamine cleavage fluorescence; AID 743255; Potency, µM (highest dose often 57.1 µM), hits mostly inhibitors; 0.23% of 390,000 active; also: nearly all actives have a fitted effect of over 60% in size
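Step one: compound is pinned into 1nM USP1/UAF1 in HEPES pH 7.8 buffer with TCEP. Step two: 15 min room-temperature incubation. Step three: Ub-Rho (150nM final) starts cleavage, tracked by fluorescence over six one-minute reads.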
PLK1 PBD block – blocks phosphopeptide binding to human PLK1 polo-box domain | P53350 | Plk1 PBD binding of FITC phosphopeptide, fluorescence polarization | AID 720504 | Potency, µM, most hits filed as inhibitors | 2.8% of 360,000 active; also: series mostly up to about 57 µM; nearly all actives have a fitted effect of over 65% in size
WRN helicase inh – inhibitors of human WRN helicase | WRN helicase unwinding, fluorescent forked duplex, kinetic | Potency, µM (top dose mostly 114 µM), most hits filed as inhibitors | 0.46% of 360,000 active; also: nearly all actives have a fitted effect of over 55% in size
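WRN at 20 nM final preincubated with compound 15 min at room temperature; reaction started with 100 nM fluorophore/quencher forked duplex oligonucleotide and 2 mM ATP final. Unwinding followed kinetically by red fluorescence (ex 525, em 598 nm).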
USP2a block – blocks human ubiquitin-specific protease USP2a; O75604; USP2 core, Ub-CHOP2 coupled fluorogenic reporter, 485/531; Potency, µM (top dose mostly 38.3 µM), most hits filed as inhibitors; 0.01% of 330,000 active; AID 463254
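USP2 core (10nM final) preincubated 30min RT with compound in 20mM Tris-HCl pH 8.0, 2mM CaCl2, 2mM beta-mercaptoethanol, 0.05% CHAPS; 25nM Ub-CHOP2 plus 25nM reporter substrate added, fluorescence (Ex485/Em531) read after 60min.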
PI5P4K alpha inh – blocks human PI5P4K alpha kinase activity; P48426; 1.2% of 330,000 active; PI5P4Kalpha enzyme, ADP-Glo luminescence, 60 min; stronger effect = lower value; max response, %; AID 652105; active = max response of -50% or lower; inconclusive = between -30% and -50%; inactive = -30% or higher; also: value at the top dose of about 77 µM
Target sequence (P48426 whole entry, looked up): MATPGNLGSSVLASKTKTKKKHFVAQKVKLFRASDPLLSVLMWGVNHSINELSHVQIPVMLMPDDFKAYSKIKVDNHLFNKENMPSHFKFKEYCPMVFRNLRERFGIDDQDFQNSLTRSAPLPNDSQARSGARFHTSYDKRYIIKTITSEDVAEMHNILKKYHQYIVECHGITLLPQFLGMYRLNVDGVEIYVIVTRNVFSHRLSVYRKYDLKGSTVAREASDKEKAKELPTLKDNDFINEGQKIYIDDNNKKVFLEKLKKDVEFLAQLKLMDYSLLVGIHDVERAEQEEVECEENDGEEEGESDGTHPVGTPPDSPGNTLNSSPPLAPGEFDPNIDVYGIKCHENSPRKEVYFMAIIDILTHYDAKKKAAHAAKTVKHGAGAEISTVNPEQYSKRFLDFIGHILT
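qHTS, 1536-well: enzyme/substrate mix, compound by pin tool, 5 microM ATP final; RT 60 min; ADP-Glo reagents 1 (45 min) then 2 (30 min); luminescence.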
Hits are given with their value; n = inactive; u = inconclusive; x = no result given; [ ] = dose if it differs, or a comment. Unless noted, calls follow the shape of the dose curve; as a rule, active = well fitted curve in the direction sought with a large enough effect; inconclusive = small, poorly fitted or top-dose-only effect, or another doubt; inactive = no such curve, though single readings can be large; an effect the other way counts as inactive or inconclusive.

SMILES	USP1-UAF1 inh	PLK1 PBD block	WRN helicase inh	USP2a block	PI5P4K alpha inh
COC(=O)c1scc(-c2ccc(C)cc2)c1S(=O)(=O)N1CCN(c2cccc(Cl)c2)CC1	n	x	x	x	x
COc1ccc(S(=O)(=O)NCc2ccc(C(=O)NCCCN3CC(C)CC(C)C3)cc2)cc1 (stereo not given)	n	26.7µM	n	n	n
CCOc1ccc(C2C(C#N)=C(N)SC(N)=C2C#N)cc1OCC	32µM	n	n	n	-51
COc1ccc(-n2cccc2/C=C2\C(=N)N3N=C(c4ccco4)SC3=NC2=O)cc1	n	u	u	n	-53
CCc1ccccc1-n1c2c(cc(-c3nc(-c4ccc(Cl)cc4)cs3)c1=O)C(=O)CC(C)(C)C2	n	x	x	x	x
CCc1ccc(NC(=O)Cn2nc(C(F)(F)F)c3c2CCCC3)cc1	n	x	x	x	x
CCOC(=O)C1=C(c2ccccc2)N=c2s/c(=C\c3cc(OC)c(OC)c(OC)c3)c(=O)n2C1c1cccs1 (stereo not given)	22µM	n	n	n	x
Cc1cc(-n2c(C)cc(C(=O)CSc3ccccn3)c2C)no1	n	17µM	n	n	n
CCc1ccc(C2C(C#N)=C(N)SC(N)=C2C#N)cc1	u	n	n	n	x
CCOCCCNC(=O)c1c(NC(=O)c2cc(=O)c3ccccc3o2)sc2c1CCC2	n	x	x	x	x
C#CCOCCOCCOCCNc1nc(N2CCOCC2)nc(N2CCN(C(=O)CCCCCCCCCCNC(=O)Cn3cc(CCCCCN)nn3)CC2)n1	n	n	n	n	n
CCOC(=O)C1CCCN(Cc2nc(N)nc(Nc3ccc(Cl)cc3)n2)C1 (stereo not given)	n	n	n	n	u
Nc1cc(N)c(OCC(F)(F)F)cc1OCC(F)(F)F	25µM	u	n	n	n
COc1cccc(NC(=O)NCc2ccccc2F)c1	n	12µM	n	n	n
CCC(C)(C)C1CCc2c(sc(NC(=O)C3c4ccccc4Oc4ccccc43)c2C(N)=O)C1 (stereo not given)	n	x	x	x	x
CCOC(=O)c1cnc(N2CCN(c3ccc(C)cc3C)CC2)c2ccccc12	n	x	x	x	x
O=C(NCCSCc1ccccc1Cl)C1CCN(S(=O)(=O)Cc2ccccc2)CC1	n	x	x	x	x
Cc1ccc(NC(=O)CSc2nc3ccccc3n2CC(=O)N2CCC(C)CC2)cc1C	n	x	x	x	x
c1ccc(-c2nc3ccccc3[nH]2)cc1	n	n	n	n	n
CC(C)c1nnc(NC(=O)c2ccc3c(c2)OCO3)s1	n	n	n	n	n
Cc1nn(C)c(C)c1S(=O)(=O)N1CCCC(C(=O)N2CCN(c3ccc(Cl)cc3)CC2)C1 (stereo not given)	n	3.4µM	n	n	n
CCS(=O)(=O)C1=NN2C(=N)/C(=C\c3ccc(SCc4ccco4)o3)C(=O)N=C2S1	u	u	56µM	n	-91
COc1ccc(C(=O)Nc2ccccn2)cc1S(=O)(=O)N1CCOCC1	n	n	n	n	n
Cc1ccc(-c2cc(C(=O)NCCCn3ccnc3)c3cc(Br)ccc3n2)o1	n	23.8µM	u	n	n
O=C(CN1C(=O)S/C(=C\c2cc(Cl)c(O)c(Cl)c2)C1=O)Nc1ccccc1	n	u	n[11.6 µM]	n	-86
SMILES	USP1-UAF1 inh	PLK1 PBD block	WRN helicase inh	USP2a block	PI5P4K alpha inh
O=C(CCS(=O)(=O)c1ccccc1)NC1CCCCC1	n	n	n	n	n
Cc1ccc(NC(=O)N2CCc3c([nH]c4ccccc34)C2c2ccccc2F)c(Cl)c1 (stereo not given)	n	x	x	x	x
O=c1cc(-c2ccccc2)oc2ccc(Cl)cc12	n	n	n	x	n
CC(C)(C)OC(=O)N1CCC(c2c(C(=O)Nc3ccc4c(c3)OCCO4)cnn2-c2ccc(F)cc2F)CC1	n	x	x	x	x
Cc1cc(C)cc(C(=O)N2CC(=O)Nc3ccc(C)cc3C2c2ccccc2)c1 (stereo not given)	n	x	x	x	x
Cc1cccc(OC(=O)c2cncc(Br)c2)c1	n	27µM	n	n	n
O=C(N/N=C1/CC2CCC1C2)c1cc2ccccc2cc1O (stereo not given)	n	n	n	n	-56
CSc1nsc(SCC(=O)Nc2ccc(C(=O)O)cc2)n1	n	n	n	n	-51
Cc1cc(O)c(C(C)C)cc1N=Cc1ccc(N(C)C)cc1	32µM	n	u	x	n
CCCOc1cccc(C(=O)N(Cc2ccc(C)o2)C2CCS(=O)(=O)C2)c1 (stereo not given)	n	x	x	x	x
Cc1cc(O)c(C(=O)/C=C/c2ccc(Cl)cc2)c(=O)o1	n	n	n	u	-69.2
Cc1ccc(S(=O)(=O)c2[nH]c(-c3ccccc3)nc2SCC(N)=O)cc1	n	x	x	x	x
